Out of some 53,000 sequences screened, about 3,700 (7%) were called active.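 The calls were made as follows: active = gene knockdowns whose robust z-score for IL-1 alpha signal is at least 2 or at most -2, so actives lie on both sides; inactive = the rest.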 Shown is part of a subset that was picked to be rich in actives.
Experiment: Components of the Cytosolic LPS Sensing Pathway: Gene Identification via Genome-wide siRNA Screen;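 also: robust z of the log signal after scaling to non-targeting control siRNA wells of the plate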
Settings: RAW264.7 macrophages, IL-1a HTRF, actives lie on both sides, screened at 100 nM (by protocol), cells primed 5 h with Pam3CSK4 first
Summary of the method: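 Knockdown: 100 nM siRNA, 48h, RAW264.7. Stimulation: Pam3CSK4 5 h, then LipidA via TransIT-TKO 24 h. Output: supernatant IL-1a HTRF, negative-control-normalized, log robust z-score; viability by CellTiter-Glo.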

z-score, inactive:
GGAAUAGGCCUUCUUGCUGTT against Matr3 -0.395
CCAAGCUAUUGGCCCUGACTT against Defb38 0.251
GGAGAUGAUCGACGAAGUATT against Tnnc1 0.914
CCAUGGCCUAGAGCUGGAUTT against Unc5cl 0.315
GGACUAAGCAAUCUCUUUUTT against Gspt2 0.81
GGUGGACAACCAGUUCUACTT against Mapk10 1.27
GGGUUUCUUCCCUGAGCUATT against Nxf7 -1.97
GGUUUUUAGCCUGAGUGAGTT against Olfr688 -1.8
GAGGGCCAUCUCUGACAUGTT against Avp 0.369
GGAAAACUCAUCAUACCAGTT against Ugt3a1 0.737
CCUAUCAAAUUAAAUGCGCTT against Muc13 -0.6
GGCGAUUAAACUAUACAUUTT against Rrm2 0.0358
GGGAGGAGAGGACAAAUUATT against Ywhae 1.66
GCCAACAGAAAUAAGCCUUTT against Sorcs1 0.221
GGCACAGUUCCUCAGUAUGTT against Hspbap1 1.76
CCCUCCAGUAAAUUUUAAGTT against Sox6 1.7
CUGUAUGUUAUCUCUACACTT against Olfr1513 0.469
GGACUUGCCUUGAUCGCUATT against Mars2 0.853
GCUCAUGUUGCACUGGAAATT against Ulbp1 1.22
GGACAACUAUGAAUUAGUGTT against Pfkp -0.801
GGGAGAUAUGCAAUGAAUATT against Creb5 -1.34
CCCGGAAUGUUUAGUAUCGTT against Fermt1 -1.25
GGACAAAAGGCUGAGCAUCTT against Flt1 -0.235
GCACAAUGGAAGGUGUCCUTT against Tas2r114 0.597
GGUUGUCUUUCUACUCGGGTT against Plpp1 1.37
GCGAUUUCACACCAUCACATT against Rab10 -1.03
CCUUUAGAGGAAUUCACUUTT against Npas2 -0.576
GGGACAAAGAAAAUCUACUTT against Ehf 0.637
CCACUGUGUGACAUUAAAGTT against Metap2 -0.799
GGAGUCUCCAAUGAAAUGUTT against Kcnma1 -0.464
GGACAUCCAUCAGUACAGGTT against Hras 0.812
CCAUUGUGAUCAAGAUAAATT against Cggbp1 -0.35
GGGAAUAAAAAGGAUCACUTT against Rab39 1.27
CCUACUCCACGGGUAUUUUTT against 1700065D16Rik -0.331
GGAGUACUUUGGAAUAGCATT against Frmd4a -0.467
GCACCUCCACAAGAAUGAATT against Six2 0.466
CCCUCUGAACUAUAUGACUTT against Olfr700 -1.09
GCCAAGGGUUUGAAAGCCATT against Tpm1 -0.949
CGACUACCUGGAUAUCUACTT against Efna2 -0.292
CCUAUCCAGAUGUCAUUAATT against Hoxa11 0.849
CGUUGAUGUGUAUUUAAACTT against Vopp1 0.704
GGUCAACAAGCAUGCAUUUTT against Wars -1.65
GGUUUAAGAAAAAAGGAGCTT against Rab43 -0.182
GGAGCUGAUGACUUCAGGCTT against Mmp19 1.17
GCCGGUGACUUUCUAAUUUTT against Yrdc -1.32
GGUAUUUUGACAGAGUCGATT against Add1 -1.24
GCCACUGUUUGAUCUGAAATT against Fhod1 0.943
GGUUUGUAGAGGCAUCAAGTT against Snph -0.13
GGGACCAUUCUGAAGAUGATT against Acot7 -1.76
GCAUUCAUGUGCUCUGCCCTT against Ifitm6 -0.952
GUCUUUCCCUAAAAACAGCTT against Vmn1r47 -1.28
CCUGCUCAAACUUUUGUGGTT against Ephx4 0.928
GGUCAAGAGUGCAUUCAAATT against Olfr1445 0.266
GGGAAAAACACUUCUCACUTT against Slc35e2 -0.238
CCGCUUUCUUGCCAUUCACTT against Olfr576 -0.266
GGUAGCACUUUGUAUUUUATT against Spg7 0.575
GGGAGAACAGUGUUCAGAGTT against Bhlha15 -0.151
GGUCUUGUGCAUAAAACAGTT against Ece2 -1.06
GCUAAACACGCUGAAUAUUTT against Phf10 0.107
CGGAAGAAGCCAGUUAAGATT against Apol9b 0.665
GCCAAUCGUAACUUGCUAATT against Arhgap19 0.865
GGAGUCCAAGUUUAAGGAATT against 4930522H14Rik -1.65
GUCAAAGAGUUUCAGCAUCTT against Foxl1 0.664
GCCCUGGCAUGCUAACAAATT against Prpf3 -0.749
GGGCAUUUGGCCUUUCUCATT against Cpsf4 -0.905
GGAGGUAACAACAACAGAATT against BC028528 0.7
GCUCAAGAGUCUAACUCCCTT against Serinc4 0.558
GGUGUCCAGUCAAUAAGAGTT against Msx3 -0.0298
CGACUGAUAGAUGAGUAAATT against C130026L21Rik 0.424
GGCCUAGCAAUUCUUGAGCTT against Gm5087 -0.18
GGAGAGAAAGAACUGGAAATT against Fam78a 0.357
GGAGGAAACACAUCAUUUGTT against Tmem131 1.15
GGUCAAGCAAGUGUUGGUUTT against Gart -0.0147
GGUUCUGCCAUGGAGGAAUTT against Svs5 0.0746
GCAAAUAGGGAGGUUCCUGTT against Ypel1 1.47
GGAUUACACACCUACGAUCTT against Taf10 -1.63
GCCAACCAUCAGUUUAUACTT against Mboat1 -0.31
GGGAUUGGAAGAGAAAUGGTT against Hsd11b1 0.362
GCCCAUCACAAAUAAACAATT against B230340J04Rik -1.17
GCAUGUAGACUACAACGUGTT against Myoz1 -1.27
GCCCUACACCUGUAUUACATT against Tas1r3 -0.964
GGUACCUUCAUCUUGGUGGTT against Olfr699 -0.017
CGUACCAUGGUCAAGACGUTT against Tpcn1 0.692
GGCAAGGAUUUUUCUACCUTT against Tslp -0.555
GCCUGUUAAUAUGCUGUAATT against Gpr83 -0.0705
GGACUGUGAGGCCUAUGAATT against Cd72 -0.1
GCCACUAAGAAUCAGACAUTT against Ryr1 -0.382

z-score, active:
CGUGCCAUAAUACACUAUCTT against Gng5 2.79
GCUUGAUCAACAAGUGGAGTT against Nup62 -2.13
GGUCCUAUGGAUUAAUGCUTT against Ccn4 3.46
GGAACAUCAAGGGAAUUAUTT against Zfp638 2.36
GGUGUUAUCAGAAUUCAGATT against Cars 2.6
GGACUCAACUGCACUGUUGTT against Izumo4 -2.37
GGAUGGAGGAAGACUCGAUTT against Etv6 2.14
CCAACUCUAAUAAUAACAGTT against Slc22a26 3.31
GCACUUAUACUACUUAGUUTT against Abca8a 2.4
GCAAUGUGUAUCAGCCGACTT against Gprc5b 3.38
GGCUCAAUAAUGUUUUCAATT against Smpd3 3.18
GCGGAAGUCGGAUUUUAUCTT against Kif1c 3.01
GGAGCAAUUCUACCGCUACTT against Fbxw5 -2.14
GGAAUCUGCUGAGGUUUAUTT against Cidea 4.08
GGCUCUAACUAUUAUGUGCTT against Psmc4 -2.9
GCUAGUCUACCCAAGUGACTT against Dennd6b 4.35
GGUAACUGUGGACUUAUCUTT against Olfr665 -2.17
GGUACCCACUAGAGGAUCATT against Madd -2.61
CCACACGUUCCAUUUCUCGTT against Hilpda -2.65
GGAUACUCUCAGGACGUGATT against Ncbp2 -2
GGAGCUUCAAGGUCUGUCGTT against Tmc6 -2.65
